Screens (PubChem)
Compounds with a hit are over-represented: about 18% of the library has one in this group of screens.
TDP1 cell noCPT – qHTS for Inhibitors of human tyrosyl-DNA phosphodiesterase 1 (TDP1): qHTS in cells in absence of CPT. 420,000 compounds, 15% hits. DT40 Tdp1-/- hTDP1 cells, no CPT, ATP luminescence, 48 h. Potency, µM (highest dose often 46.2 µM), most hits filed as inhibitors; further: nearly all actives have a fitted effect of over 55% in size
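Stably hTDP1-transfected Tdp1-null chicken DT40 cells were treated with library compounds minus camptothecin and grown for at least 48 hr at 37 °C, after which cellular ATP was quantified by luminescence.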
HepG2 viability – counter-screen for TGF-b inhibitors: cytotoxicity in HepG2 cells; HepG2 CAGA-GFP viability, ATP luminescence, 18 h; Potency, µM (doses to about 46.1 µM), usual class: cytotoxic; 410,000 compounds, 0.76% hits
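CellTiter-Glo luminescence gave cytotoxicity after 18 hours at 37 degrees C. The cells were HepG2 CAGA-GFP in 1% FBS DMEM, stimulated with 500 pg/mL TGF-beta after compound addition. %Activity was normalised to no-cell wells (complete cell-killing) and DMSO (no toxicity), and curves were fitted and classified.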
IL1B secr inh – inflammasome signaling inhibition, IL-1 beta readout; activity change, % at 57.5 µM; THP-1 LPS/ATP IL-1B secretion, AlphaLISA, 16 h; hits give low values; 360,000 compounds, 4.7% hits; AID 743279; in the data active means activity change below about -50%; inconclusive means mostly about -30% to -49%
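THP-1 cells pretreated 1 hr with compounds (up to 57.5 uM final), then stimulated with LPS (250 ng/mL final) plus ATP (1.25 mM final); secreted IL-1B measured by AlphaLISA after 16 hr, decreased signal indicating inhibition.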
DT40 TDP1 CPT – DT40-hTDP1 cell growth loss with CPT; chicken DT40 Tdp1-/-;hTDP1 cells + 20 nM CPT, ATP luminescence, 48 h; Potency, µM (doses to about 46.2 µM), actives largely listed as inhibitors; 420,000 compounds, 12% hits; further: nearly all actives have a fitted effect of over 55% in size
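Chicken DT40 Tdp1-/- cells stably complemented with human TDP1 were seeded at 400 cells/well in medium containing 20 nM camptothecin, exposed to pin-transferred compounds, and grown at 37 °C for at least 48 hr. Viability was read as ATP luminescence.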
TDP1 block – TDP1 (human) enzyme inhibition | AID 485290 | recombinant TDP1, AlphaScreen DNA substrate cleavage | 350,000 compounds, 0.28% hits | Potency, µM (doses to about 130 µM), hits mostly inhibitors; further: nearly all actives have a fitted effect of over 40% in size
Target sequence (Q9NUW8 whole entry, looked up): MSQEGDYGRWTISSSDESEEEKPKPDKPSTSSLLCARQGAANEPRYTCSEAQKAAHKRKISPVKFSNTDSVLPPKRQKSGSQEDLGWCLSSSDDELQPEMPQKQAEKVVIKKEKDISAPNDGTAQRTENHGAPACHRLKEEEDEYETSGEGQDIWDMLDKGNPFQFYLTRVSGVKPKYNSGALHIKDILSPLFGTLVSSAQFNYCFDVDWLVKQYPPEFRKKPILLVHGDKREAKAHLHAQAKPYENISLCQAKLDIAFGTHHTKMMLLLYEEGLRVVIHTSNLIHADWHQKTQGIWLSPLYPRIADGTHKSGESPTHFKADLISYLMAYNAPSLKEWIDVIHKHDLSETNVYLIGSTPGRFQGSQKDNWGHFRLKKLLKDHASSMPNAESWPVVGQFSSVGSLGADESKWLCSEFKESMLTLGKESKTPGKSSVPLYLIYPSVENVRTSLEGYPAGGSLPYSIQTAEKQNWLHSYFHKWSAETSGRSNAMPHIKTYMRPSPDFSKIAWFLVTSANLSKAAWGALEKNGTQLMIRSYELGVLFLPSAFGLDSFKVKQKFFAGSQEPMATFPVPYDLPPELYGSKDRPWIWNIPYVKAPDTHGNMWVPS
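E. coli-derived human Tdp1, 1 nM final. Cpd preinc 15 min RT; substrate 15 nM final, 5 min RT; AS bead mix 10 ug/ml final, 10 min RT. Signal loss = tyrosine-FITC cleavage. No-enzyme wells = max signal.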
TGFb SMAD3 inh – TGF-b pathway inhibition. HepG2 CAGA-GFP TGF-b/SMAD3 reporter, GFP fluorescence, 18 h; TGF-beta stimulated, 500 pg/mL final. Potency, µM (highest dose often 46.1 µM), hits mostly inhibitors. 410,000 compounds, 1.2% hits; further: nearly all actives have a fitted effect of over 65% in size
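Cell-based qHTS in HEPG2 carrying a CAGA-GFP Smad reporter; compounds added before 500 pg/mL final TGF-beta, 18 h incubation at 37 degrees C, GFP fluorescence quantified per cell by imaging cytometry.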
Of the large screens only hits and unclear results are named; the others gave an inactive call. Unless noted, the call rests on the fitted dose curve; in most records, active means well fitted curve in the direction sought with a large enough effect; inconclusive means small, poorly fitted or top-dose-only effect, or another doubt; inactive means no such curve, though single readings can be large; an effect the other way counts as inactive or inconclusive.

CC(=O)O[C@H]1C[C@@H]2CC[C@@H]3[C@H](CC[C@@]4(C)[C@H]3C[C@H](N3CC[N+](C)(C)CC3)[C@@H]4OC(C)=O)[C@@]2(C)C[C@@H]1N1CC[N+](C)(C)CC1	none (no result: HepG2 viability, IL1B secr inh, TDP1 block, TGFb SMAD3 inh)
COc1cc(NCCCn2cnc3c(OCc4ccccc4)ncnc32)cc(OC)c1OC	TDP1 cell noCPT inconclusive, DT40 TDP1 CPT inconclusive (no result: TDP1 block)
CSc1ccccc1C(=O)OCC(=O)NC1CCS(=O)(=O)C1 (stereo not drawn)	none
CC(=O)C1=C(C)Nc2ncnn2C1c1ccccc1F (stereo not drawn)	none (no result: TDP1 block)
COc1cccc(-c2cc(C(=O)N/N=C/c3ccco3)c3ccccc3n2)c1	TDP1 cell noCPT 0.92µM, DT40 TDP1 CPT inconclusive
Cn1nnnc1Sc1ncnc2scc(-c3cccc(F)c3)c12	TGFb SMAD3 inh 10µM (no result: TDP1 cell noCPT, IL1B secr inh, DT40 TDP1 CPT)
CC(C)Oc1ccc(C(=O)N2CCN(CCc3ccccn3)CC2)cc1	none (no result: IL1B secr inh)
COc1ccc(N2CCN(c3ccc(-c4nc(-c5ccccc5)no4)cc3[N+](=O)[O-])CC2)cc1	TDP1 cell noCPT inconclusive (no result: IL1B secr inh)
COc1ccc(C(=O)N2CCCC(c3nc(-c4cc(OC)c(OC)c(OC)c4)no3)C2)cc1 (stereo not drawn)	TDP1 cell noCPT inconclusive, DT40 TDP1 CPT 21µM
COc1ccc(C(CNC(=O)c2cc3c(s2)CCC(C)C3)N2CCOCC2)cc1 (stereo not drawn)	TDP1 cell noCPT inconclusive, DT40 TDP1 CPT 23µM
CC(C)(CNC(=O)c1cc([N+](=O)[O-])ccc1N1CCC(Cc2ccccc2)CC1)N1CCOCC1	TDP1 cell noCPT inconclusive, IL1B secr inh -57, DT40 TDP1 CPT inconclusive
Cn1c(=O)c2c(nc(NCc3cccnc3)n2Cc2cccc(C(F)(F)F)c2)n(C)c1=O	TDP1 cell noCPT 7.3µM, DT40 TDP1 CPT 18µM
O=C(c1cccc(S(=O)(=O)Nc2ccc(F)cc2)c1)N1CCC1	none
COc1ccc(/C=C2\SC(=O)N(CC(=O)NC3C=CS(=O)(=O)C3)C2=O)cc1 (stereo not drawn)	TDP1 cell noCPT inconclusive, DT40 TDP1 CPT inconclusive
CCOC(=O)c1ccc(NC(=O)Cn2cc(C(=O)c3ccc(CC)cc3)c(=O)c3ccc(C)nc32)cc1	TDP1 cell noCPT 5.8µM, DT40 TDP1 CPT 12µM (no result: IL1B secr inh)
CC(C)CN(CC(C)C)S(=O)(=O)c1cc([N+](=O)[O-])ccc1N1CCCCCC1	TDP1 cell noCPT 16µM, DT40 TDP1 CPT inconclusive
CCCCCCn1c(=O)n2n(c1=O)[C@@H]1CN(S(=O)(=O)c3ccc(C)cc3)C[C@]1(O)[C@@H](OC(=O)NC1CCCC1)C2	TDP1 cell noCPT inconclusive, DT40 TDP1 CPT inconclusive, TGFb SMAD3 inh 11.2µM (no result: TDP1 block)
CC(=O)N[C@@H](C)c1nc2ccccc2n1CCCN1CCN(c2nc(-c3ccc(C)cc3)cs2)CC1	TDP1 cell noCPT 1.03µM, DT40 TDP1 CPT 1.03µM, TGFb SMAD3 inh 8.91µM (no result: TDP1 block)
S=C1NCN(C2CCCCC2)CN1c1ccccc1	none
CCCCNC(=O)c1cccc(NC(=O)c2nsc3ccccc23)c1	TDP1 cell noCPT inconclusive, DT40 TDP1 CPT inconclusive (no result: IL1B secr inh)
CCCCCCCCN1C(=O)[C@H](CC(=O)NCC23CC4CC(CC(C4)C2)C3)C[C@@]2(C(=O)OC)CC(C)(C)CC=C12	TDP1 cell noCPT inconclusive (no result: HepG2 viability, TDP1 block, TGFb SMAD3 inh)
O=C(NCC1CCCO1)c1ccc2c(=O)n(CC3CCCO3)c(SCC(=O)N3CCCC3)nc2c1 (stereo not drawn)	TDP1 cell noCPT 0.23µM
COc1ccc(CNC(=O)C[C@H]2C[C@H](C(=O)N3CCOCC3)[C@@]3(C)c4[nH]c5cc(-c6ccco6)ccc5c4CCN3C2=O)cc1OC	TDP1 cell noCPT inconclusive, DT40 TDP1 CPT inconclusive, TGFb SMAD3 inh inconclusive
CCOc1cccc(C2C=C(c3ccc4c(c3)OCO4)NC(c3ccc(F)cc3)N2)c1O (stereo not drawn)	TDP1 cell noCPT 13µM, DT40 TDP1 CPT 14µM, TGFb SMAD3 inh inconclusive (no result: IL1B secr inh)
COc1ccc(C(=O)NCC(c2ccc(N(C)C)cc2)N2CCOCC2)cc1 (stereo not drawn)	TDP1 cell noCPT 10µM, DT40 TDP1 CPT 7.3µM (no result: IL1B secr inh)
Cc1cccc(OCCN2CSC(=S)N(C)C2)c1	TDP1 cell noCPT 3.3µM, IL1B secr inh -96, DT40 TDP1 CPT 4.6µM
